SMILES strings stand for the structures. The campaign covered roughly 290,000 compounds. About 370 (0.13%) were called active.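 The calls were made as follows: active = spots per cell inhibited over 60%, with over 100 cells counted and total cytoplasm intensity under 500,000; inconclusive = wells with under 100 cells, flagged as likely toxic; inactive = the rest.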 Many of the other results were omitted from the sample, so actives are more common in it than they were. Results with a measured potency or affinity are listed apart.

This note sets out measurements from PubChem BioAssay AID2013 (Sanford-Burnham Center for Chemical Genomics, 2009).

In this assay the target is G-protein coupled receptor 55 (Homo sapiens) (UniProt Q9Y2T6). In words: inhibition of LPI-stimulated GPR55 beta-arrestin translocation – imaging, U2OS, beta-arrestin-GFP, LPI agonist, primary screen (AID 2013).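 Also: U2OS cells stably carrying GPR55 and arrestin-GFP stimulated by 5 µM LPI near EC80; imaged beta-arrestin-GFP aggregate spots per cell after agonist stimulation; plate controls were LPI-stimulated DMSO wells for no effect and DMSO wells without LPI for full effect.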 As to conditions: LPI antagonism, at 10 µM, stronger effect = higher value.
Sequence of G-protein coupled receptor 55 (Homo sapiens) (Q9Y2T6 whole entry, looked up): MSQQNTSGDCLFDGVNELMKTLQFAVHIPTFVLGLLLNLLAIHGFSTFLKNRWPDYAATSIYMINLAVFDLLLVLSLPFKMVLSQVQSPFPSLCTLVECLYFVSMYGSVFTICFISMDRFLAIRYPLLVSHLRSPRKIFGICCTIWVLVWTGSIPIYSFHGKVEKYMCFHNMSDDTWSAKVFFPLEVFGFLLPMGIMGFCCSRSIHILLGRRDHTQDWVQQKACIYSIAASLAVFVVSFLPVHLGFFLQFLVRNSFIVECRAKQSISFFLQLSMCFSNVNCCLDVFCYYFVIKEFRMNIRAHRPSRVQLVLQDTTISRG
By inhibition is commonly meant the drop in the measured response relative to a control, in per cent. Regarding `CC12CCC(C/C1=N\N=C1\NC(=O)/C(=C\c3ccc(Cl)cc3)S1)C2(C)C` (centres undefined), the inhibition is 41.5% (inactive).
`N#Cc1cccc(NC(=O)COC(=O)c2ccc3c(=O)n4c(nc3c2)CCC4)c1`: the inhibition was 3% (inactive).
The same measure for `COc1ccc(C2c3ccc(O)cc3Oc3ncn(CCN4CCOCC4)c(=N)c32)cc1` (centres undefined): 18.9% (inactive); for `Nc1cc(=O)[nH]c(SC/C=C/c2ccccc2)n1`: -21.6% (inactive); for `O=C(O)c1cc(Nc2cc(Cl)c3nonc3c2[N+](=O)[O-])ccc1O`: -3.1% (inactive).
For `COC(=O)c1c(NC(NC(=O)C(C)C)C(Cl)(Cl)Cl)sc2c1CCC2` (centres undefined), the inhibition was -7.5% (inactive).
Under `Cc1ccc(NC2(C(F)(F)F)N=C(c3ccccc3)NC2=O)nc1` (centres undefined) stands 87% (active); under `C=CCn1c(O)c(C2=c3ccccc3=NC2=O)sc1=Nc1ccc(O)cc1`, 5.2% (inactive).
For `CCCCC(=O)N(Cc1ccc(F)cc1)C1CCS(=O)(=O)C1` (centres undefined), the inhibition was -2.9% (inactive).
Consider `O=C(NC1CCN(S(=O)(=O)c2ccccc2F)CC1)c1cccnc1`, for which the inhibition was -8.1% (inactive).
In the case of `COc1ccc(N2CCN(CC(=O)NCc3ccc(Cl)cc3)CC2)cc1`, the inhibition is -5.1% (inactive).
The same measure for `O=C(O)c1ccc2c(c1)S(=O)(=O)N=C1CCCCCN12`: 16.8% (inactive); for `CCSc1ccc(-c2nn(-c3ccccc3)cc2/C=C(/C#N)C(=O)NC)cc1`: 0.7% (inactive).
Take `CC(C)CCNC(=O)C1CC(=O)N(CCc2ccccc2)C1` (centres undefined): the inhibition is 3.2% (inactive).
Consider `O=C(Nc1ccnn1C1CCN(Cc2cc3ccccc3[nH]2)CC1)C1CCOC1` (centres undefined), for which the inhibition is 1.9% (inactive).
Consider `Cc1ccc(C(=O)NC(=S)Nc2ccccc2N2CCOCC2)cc1C`, for which the inhibition is 0.3% (inactive).
In the case of `COc1ccccc1-c1c(-c2ccc(O)cc2O)n[nH]c1C(F)(F)F`, the inhibition was 5.7% (inactive).
Under `Cc1ccc(C(C)C)c(OCC(=O)Nc2cccc(S(=O)(=O)NC3=NCCCCC3)c2)c1` stands -2.2% (inactive).
`O=C(Nc1ccc(-n2cnnn2)cc1)C(c1ccccc1)c1ccccc1`: the inhibition was 6.3% (inactive).
Take `O=C(NC12CC3CC(CC(C3)C1)C2)c1ccc(-c2ccccc2Cl)o1`: the inhibition is -9.4% (inactive).
For `CC[C@H](C)[C@@H](NC(=O)O[C@@H]1C(=O)c2cc(Br)ccc2O[C@H]1c1ccc2c(c1)OCO2)C(=O)OC`, the inhibition is -3.7% (inactive).
In the case of `Cc1ccccc1NC(=S)N(CCCN1CCOCC1)Cc1cccs1`, the inhibition was 54.6% (inactive).
Regarding `Cc1cccc2c1c(N=NC(N)=S)c(O)n2C1OC(CO)C(O)C(O)C1O` (centres undefined), the inhibition was -13.4% (inactive).
Consider `FC(F)(F)c1cccc(Cc2noc(CN3CCC(c4ccncc4)CC3)n2)c1`, for which the inhibition was 5.1% (inactive).
Take `COc1cc(C2C(C#N)=C(N)Oc3c2c(-c2ccccc2)nn3-c2ccccc2)cc(OC)c1OC` (centres undefined): the inhibition is -13.1% (inactive).
On to `COc1ccccc1N1CCN(CCCCOc2ccc(C)cc2C)CC1`, for which the inhibition was 18.9% (inactive).
On to `Cc1ccc(OCCCn2ccnc2)c([N+](=O)[O-])c1`, for which the inhibition was 11.8% (inactive).
In the case of `COCc1nnc(NC(=O)C2CC(=O)N(C3CCCC3)C2)s1` (centres undefined), the inhibition was 8.2% (inactive).
Turning to `O=C(NC12CC3CC(CC(C3)C1)C2)c1ccc([N+](=O)[O-])o1`, the inhibition was 1.3% (inactive).
As to `COc1ccc(NC(=O)CCNS(=O)(=O)c2ccc(C)c(C)c2)cc1OC`, the inhibition is 0.7% (inactive).
Regarding `COc1ccccc1NS(=O)(=O)c1cccc(NC(=S)NCCN2CCOCC2)c1`, the inhibition was 0.8% (inactive).
`O=C(COc1cccc(C(F)(F)F)c1)N1CCN(c2ccc(O)cc2)CC1`: the inhibition was -7.2% (inactive).
In the case of `Cc1c(N=C2N=C(NC(=O)NC(C)(C)C)c3ccccc32)c(=O)n(-c2ccccc2)n1C`, the inhibition was 1.4% (inactive).
Regarding `COc1ccc(/C=N/NC(=O)c2cc(C34CC5CC(CC(C5)C3)C4)[nH]n2)cc1O`, the inhibition was 49.4% (inactive).
Under `Cc1nn(-c2ccccc2)c2[nH]c(=O)c(CNCc3ccc4c(c3)OCO4)cc12` stands -26.6% (inactive); under `CC(=O)C1=C(C)NC(SCC(=O)c2ccc(C)cc2)=C(C#N)C1c1ccco1` (centres undefined), 82.9% (active).
For `CCc1nnc(NC(=O)c2ccc3c(c2)C(=O)N(CC(C)C)C3=O)s1`, the inhibition is 3.7% (inactive).
For the compound `O=C(NCC(=O)N1CCC2(CC1)NCCc1[nH]cnc12)c1ccc2ccccc2c1`, the inhibition is 15.2% (inactive).
`O=C(N1CCN(c2ccc(F)cc2)CC1)C12CC3CC(CC(C3)C1)C2`: the inhibition was 1.6% (inactive).
The same measure for `CC(C)Nc1nc(Cl)nc(NCCOc2ccccc2)n1`: 1.4% (inactive); for `CC(=O)N/C(=N/c1nc(C)cc(C)n1)Nc1ccc(NC(C)=O)cc1`: -4.3% (inactive); for `CC(Nc1c([N+](=O)[O-])c(=O)oc2ccccc12)c1ccccc1` (centres undefined): 10.5% (inactive).
Turning to `CC(=O)N(C1=C(O)c2ccccc2C(=O)C1=O)C1CCCCC1`, the inhibition was -3.7% (inactive).
Turning to `CCOC(=O)c1c(NC(=O)C2=C(C)NC(=S)NC2c2ccc(F)cc2)sc(C)c1C` (centres undefined), the inhibition is 64.1% (active).
The same measure for `Cc1ccc(-c2n[nH]c(=S)c3ccccc23)cc1`: 10.4% (inactive).
With `O=C(c1ccc(Oc2ccc([N+](=O)[O-])cc2Cl)cc1)N1CCCC1`, the inhibition was -12.4% (inactive).
`CC1(C)OC(=CC=Nc2ccc(Cl)cc2)OC1(C)C`: the inhibition was -0.4% (inactive).
Turning to `O=C(Nc1ccc2c(c1)OCCO2)NC1(C(F)(F)F)Oc2ccccc2O1`, the inhibition was -14.5% (inactive).
The same measure for `C/C(=N\Nc1ccc(Cl)c(C(=O)O)c1)c1cccc2ccccc12`: -3.2% (inactive).
As to `CC1CC(N(C(=O)c2ccco2)c2ccccc2)c2ccccc2N1` (centres undefined), the inhibition is 10.3% (inactive).
For the compound `O=[N+]([O-])c1c(Nc2ccccn2)cc(Cl)c2nonc12`, the inhibition was 4.7% (inactive).
For `COc1cccc(N(C(=O)c2cccs2)c2nc3ccccc3s2)c1`, the inhibition was 0.2% (inactive).
As for `COc1ccccc1N1CCN(C(=O)NC23CC4CC(CC(C4)C2)C3)CC1`, the inhibition was 6.5% (inactive).
With `Cc1ccc(CC(=O)N2CCN(c3ccccn3)CC2)cc1`, the inhibition is 1.5% (inactive).
Under `CC1CN(S(=O)(=O)c2ccccc2)CN1C(=O)N1CCOCC1` (centres undefined) stands 15.3% (inactive).
The same measure for `CCN(CC1COc2ccccc2O1)C(=S)NCCCN(C)C` (centres undefined): 5.9% (inactive); for `CC1CC(Nc2ccccc2)c2ccccc2N1C(=O)c1ccco1` (centres undefined): 6.5% (inactive).
Regarding `Cc1nnc(SCC2=C(C(=O)O)N3C(=O)C(NC(=O)C(C)n4nc(C(F)(F)F)cc4C)C3SC2)s1` (centres undefined), the inhibition was 0.4% (inactive).
The same measure for `Cc1ccc(NC(=S)N(CCCN2CCOCC2)Cc2cccs2)c(C)c1`: 25.2% (inactive); for `Cc1ccccc1Nc1nc(NCc2ccco2)c2ccccc2n1`: 54.3% (inactive); for `Cc1nnc(-c2cccc(Br)c2)c2cn(-c3ccccc3Cl)nc12`: 7.4% (inactive).
On to `COC(=O)C1CCN(C2=C(NS(=O)(=O)c3ccc(Cl)cc3)C(=O)c3ccccc3C2=O)CC1`, for which the inhibition is 2% (inactive).
The same measure for `O=S(=O)(c1ccccc1)N1CCCc2ccccc21`: 0.9% (inactive); for `O=C(NC(=S)NCCC1=CCCCC1)c1ccccc1Br`: 74.9% (active); for `NS(=O)(=O)c1ccc(CCNC(=O)CSc2nc3ccsc3c(=O)n2CCCCCC(=O)O)cc1`: 14.8% (inactive).
As to `O=C(O)CNS(=O)(=O)c1ccc2c(c1)C(=O)c1cc(S(=O)(=O)NCC(=O)O)ccc1-2`, the inhibition is -7.8% (inactive).
Consider `Nc1ccc(N2CCCCC2)c(S(=O)(=O)Nc2ccc(Cl)cc2)c1`, for which the inhibition is 16.6% (inactive).
With `CC(C)(NC(=O)N1CCCC1)c1cccc(C(C)(C)NC(=O)N2CCCC2)c1`, the inhibition is 0.9% (inactive).
Under `CC1CC(C)CN(C(=O)C(C)N(C)CC(=O)Nc2ccc(Cl)cc2)C1` (centres undefined) stands 12.3% (inactive).
The same measure for `CCOc1cc(-c2noc(CCC(=O)NCC3CCCO3)n2)ccc1OC` (centres undefined): 0% (inactive); for `Oc1ccc(/C=N/Nc2nc(-c3cccnc3)nc3ccccc23)c(O)c1`: 1.9% (inactive); for `COc1ccc(CNC(=O)CCc2c(C)nc3cc(-c4ccccc4OC)nn3c2C)cc1`: 12.4% (inactive).
The same measure for `COCCN1C=C(C(=O)OC)C(c2cc3c(cc2Br)OCO3)C(C(=O)OC)=C1`: 1% (inactive); for `CN1C2CCC1/C(=C\c1ccccc1)C(=O)/C2=C\c1ccccc1`: 15.1% (inactive).
With `O=C(O)C1C(C(=O)O)C1(c1ccccc1)c1ccccc1` (centres undefined), the inhibition is -6.8% (inactive).
As for `Oc1ccc(C2=NN(c3ccccc3)C(c3ccc(F)cc3)C2)cc1` (centres undefined), the inhibition was 60.3% (active).
With `Cc1ccc(CN2CCN(/N=C/C(Br)=C\c3ccccc3)CC2)cc1`, the inhibition is -12% (inactive).
Turning to `COc1ccccc1CN1CC(C(=O)N(C)CCOc2ccccc2)CCC1=O` (centres undefined), the inhibition was 4.1% (inactive).
The same measure for `Cc1ccc(C(=O)C(C)OC(=O)c2ccccc2[N+](=O)[O-])cc1` (centres undefined): 9.5% (inactive); for `C=CCCc1ccc(C#N)c(SCc2c(C(=O)OCC)c3cc(OC(C)=O)c(Br)cc3n2C)n1`: -23.2% (inactive); for `Cc1nc(-c2ccc([N+](=O)[O-])cc2)sc1C(=O)O`: 6.9% (inactive).
Take `C=CS(=O)(=O)c1ccc(Oc2ccc(S(=O)(=O)C=C)cc2)cc1`: the inhibition was 70.4% (active).
The same measure for `NC(=O)C1(N2CCCCC2)CCN(C2CC(=O)NC2=O)CC1` (centres undefined): 9.8% (inactive); for `Cn1c(NC(=O)c2cc(-c3ccc4c(c3)OCO4)nc3ccccc23)cc(=O)n(C)c1=O`: 9.3% (inactive); for `CCOC(=O)C1=C(O)C(=O)N(c2ccccc2)C1c1cccc([N+](=O)[O-])c1` (centres undefined): -3.6% (inactive).
With `CC1(c2ccccc2)CC(C)(C)N(C(=O)c2cc([N+](=O)[O-])cc([N+](=O)[O-])c2)c2ccccc21` (centres undefined), the inhibition is 64.4% (active).
For the compound `CCOC(=O)c1cc(C#N)c(Oc2ccccc2OC)nc1-c1ccccc1`, the inhibition was 18.2% (inactive).
As for `Cc1ccc(S(=O)(=O)N(C)c2ccc(C(=O)NCc3cccnc3)cc2)cc1`, the inhibition was 11.2% (inactive).
Regarding `C=CCN(C(=O)CNC(=O)c1ccco1)C(C(=O)NC1CCCCC1)c1ccccc1` (centres undefined), the inhibition is -5.9% (inactive).
Under `O=C(O)c1cccc(Nc2cc(Cl)c3nonc3c2[N+](=O)[O-])c1` stands -6.5% (inactive).
As for `CCSc1n[nH]c2nc3c(c(=O)n12)C1(CCCC1)Cc1ccccc1-3`, the inhibition was 10.3% (inactive).
`COc1ccc(/C=C(\C#N)C(=O)OCC(=O)Nc2ccc(-c3nc4ccc(C)cc4s3)cc2)cc1`: the inhibition was -6.4% (inactive).
`O=C(NC(NC(=S)Nc1ccccc1C(=O)O)C(Cl)(Cl)Cl)c1ccco1` (centres undefined): the inhibition is 15.9% (inactive).
With `CC(=O)Nc1ccc(S(=O)(=O)NC(CC(=O)NCCc2ccccc2)C(C)C)cc1` (centres undefined), the inhibition is 12.5% (inactive).
